Values joined by “and” are separate entries in the source; they are usually repeats but may differ in a detail not shown here. Equal entries are not always repeated. About 83,000 compounds went through this panel and 20% of them were active in at least one assay; those are over-represented in the sample as a whole.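 The endpoint reported here, percent growth, reads 100 for growth as untreated, 0 for no net growth and -100 for all cells dead.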 Active and inactive are the calls of the source. Where a SMILES comes first, the peptide text is derived from it.

From PubChem BioAssay (NCI) come the findings set out here.

This assay deals with A498 renal. Description: NCI-60 one-dose screen, 48 h (100 = growth as untreated, 0 = no growth, -100 = all killed). The settings on record: 10 µM unless noted. The procedure: Growth inhibition of the A498 human tumor cell line is measured as a screen for anti-cancer activity. Cells are grown in 96 well plates and exposed to the test compound for 48 hours. Compounds are tested at a single concentration, which is 10^-5 M for most compounds. The reported endpoint is percent growth (GI% or GIPRCNT), where numbers from 0 - 100% represent growth inhibition, and numbers from -100% - 0 represent cell death. For example, a value of 40 represents 60% growth inhibition. A value of 0 means no net growth occurred over the course of the experiment. A value of -40 indicates 40% of cells at the beginning of the experiment died by the end of the experiment. A value of -100 means all cells are dead at the end of the experiment.
NCI-60 Human Tumor Cell Lines Screen was performed using the standard one-dose NCI protocol, which is described in more detail at https://dtp.cancer.gov/discovery_development/nci-60/default.htm.
Compounds with GIPRCNT values below 10 were considered active. Activity score was based on GIPRCNT using the following formula: […]
Score is 0 for GIPRCNT values of 100 or above, 50 for GIPRCNT values of 0, and 100 for GIPRCNT values of -100.
For the compound `NN1CCOC(c2ccccc2)C1` (stereo not given), the growth was 107% (inactive). Then `Cl`, with 88.1% (inactive).

Regarding `OCCN1CCCCCCC1`, the growth was 100% (inactive).

As to `CCCCOC(=O)/C=C\C(=O)NC(N)=O`, the growth is 106% (inactive). In the case of `NC1CCC(C(=O)O)CC1` (stereo not given) it was 94.7% (inactive) and 86.6% (inactive); in that of `NC(Cc1c[nH]c2ccccc12)C(=O)O` (stereo not given), 109% (inactive) and 106% (inactive); in that of `NC(=O)NCCCC(N)C(=O)O` (stereo not given), 113% (inactive). In the case of `c1ccc(-c2nc3ccccc3s2)cc1`, the growth was 100% (inactive). Then `N#CC(C#N)N=Nc1ccc(Cl)cc1`, with 86% (inactive); and `CCN(CCNS(C)(=O)=O)c1ccc(N)c(C)c1`, with 104% (inactive) and 94.2% (inactive); and `CC(C)NC(=O)N/C=C(\C#N)C(N)=O`, with 112% (inactive). For the compound `COc1ccc2cc1Oc1ccc(cc1)C[C@H]1c3cc(c(OC)cc3CCN1C)Oc1c(OC)c(OC)cc3c1[C@H](C2)N(C)CC3`, the growth was 72.1% (inactive). In the case of `CC1CCC2(OC1)OC1CC3C4CC=C5CC(O)CCC5(C)C4CCC3(C)C1C2C` (stereo not given) it was 110% (inactive); in that of `O=C(Cc1ccccc1)c1ccc(O)c(Cl)c1`, 105% (inactive); in that of `O=C(CO)C(O)C(O)C(O)C(O)CO` (stereo not given), 97.5% (inactive) and 100% (inactive). Then `O=CN1CCCCC1`, with 84.1% (inactive); and `COc1cc(C(O)C2C(=O)OCC2C2(c3ccc4c(c3)OCO4)SCCCS2)cc(OC)c1OC` (stereo not given), with 84.4% (inactive). Regarding `OC1COC(OCc2ccccc2)C(O)C1O` (stereo not given), the growth is 92.9% (inactive). Then `C/C(=C\c1ccccc1)c1ccccn1`, with 111% (inactive); and `CN(C)CC1CCCCCC(CN(C)C)C1=O` (stereo not given), with 117% (inactive). As for `Fc1ccc([I+]c2ccc(F)cc2)cc1`, the growth is 78.3% (inactive). In the case of `O=c1[nH]cnc2c1ncn2C1OC(CO)C(O)C1O` (stereo not given) it was 116% (inactive) and 129% (inactive) and 113% (inactive). In the case of `COc1ccc(C(=O)CC(c2ccccc2)C(C#N)c2ccccc2)cc1` (stereo not given) it was 86.5% (inactive); in that of `c1ccc(CNCCNCc2ccccc2)cc1`, 96.5% (inactive); in that of `O=C(O)CCCl`, 99.1% (inactive). Take `CCCCCCCCCCNC(=O)CI`: the growth was 111% (inactive). Then `CC1CCC(C(C)C)C(NNC(N)=O)C1` (stereo not given), with 102% (inactive). In the case of `CC(C)NCC(O)c1ccc(O)c(O)c1` (stereo not given) it was 95.8% (inactive) and 119% (inactive) and 78.3% (inactive); in that of `CCCCCCCCCCCCCCCc1ccc(N)c(OC2OC(CO)C(O)C(O)C2O)c1` (stereo not given), 79.2% (inactive).

For `Oc1ccc(Cc2ccccc2Cl)c(O)c1`, the growth is 75.3% (inactive). For `CC1(C)COC(=S)N1`, the growth is 121% (inactive). Regarding `Cc1ccc(S(=O)(=O)c2ccccc2)cc1`, the growth is 28% (inactive). Then `O=C1C=C(Nc2ccccc2)c2ccccc2C1=O`, with 87% (inactive) and 113% (inactive); and `Brc1ccc(SSc2ccc(Br)cc2)cc1`, with 71.2% (inactive). Then `O=C1OC(C(O)C(O)CO)C(O)=C1O` (stereo not given), with 129% (inactive) and 116% (inactive). Consider `CC1CCC2(C(=O)O)CCC3(C)C(=CCC4C5(C)CCC(O)C(C)(C)C5CCC43C)C2C1C` (stereo not given), for which the growth was 103% (inactive). Consider `CN1CNC(=O)NC1`, for which the growth is 100% (inactive) and 72.4% (inactive).

As to `CC(=O)OC(C)C(=O)NCC(C)O` (stereo not given), the growth was 98.2% (inactive). In the case of `NC(Cc1ccccc1)C(=O)NC(Cc1ccccc1)C(=O)O` (stereo not drawn) (H-Phe-Phe-OH; configuration not given here) it was 93.2% (inactive) and 102% (inactive); in that of `Cc1ccc(=O)[nH]n1`, 110% (inactive) and 94.1% (inactive).
